Laboratory results as given in PubChem BioAssay AID778 (Sanford-Burnham Center for Chemical Genomics, 2007).
Hit rate of the full screen: of about 96,000 compounds, about 20,000 (21%) were called active. These entries were drawn from the full list. Values without a mark were called inactive.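 The calls were made as follows: active = CYP2C19 inhibition above a set limit at 5 µM in the primary screen (cut at about 50% in these data); inactive = the rest.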

Molecular target: Cytochrome P450 2C19 (Homo sapiens) (UniProt P33261)
Experiment: blockers of cytochrome P450 2C19 activity – biochemical, luminescence, ADME assay, primary screen (AID 778);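 also: plate controls were negative control wells for no effect and 2.5 mM tranylcypromine positive control for full effect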
Conditions: CYP2C19 Supersomes, luciferin-H EGE luminescence, 30 min; at 5 µM; hits give high values

Sequence of Cytochrome P450 2C19 (Homo sapiens) (P33261 whole entry, looked up): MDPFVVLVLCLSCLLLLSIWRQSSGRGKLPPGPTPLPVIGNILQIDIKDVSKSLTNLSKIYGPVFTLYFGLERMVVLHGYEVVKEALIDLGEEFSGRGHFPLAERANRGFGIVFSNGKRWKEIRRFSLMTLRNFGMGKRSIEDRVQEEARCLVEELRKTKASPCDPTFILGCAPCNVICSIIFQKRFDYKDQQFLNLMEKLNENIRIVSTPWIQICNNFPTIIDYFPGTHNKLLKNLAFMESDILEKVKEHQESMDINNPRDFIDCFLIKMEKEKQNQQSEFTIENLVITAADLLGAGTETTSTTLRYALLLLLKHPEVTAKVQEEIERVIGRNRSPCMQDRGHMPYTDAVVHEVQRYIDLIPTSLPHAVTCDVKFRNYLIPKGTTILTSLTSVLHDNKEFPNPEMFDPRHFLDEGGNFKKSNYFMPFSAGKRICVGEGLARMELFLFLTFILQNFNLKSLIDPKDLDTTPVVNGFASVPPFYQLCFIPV

Row | Compound | inhibition
1 | COc1ccc(OC)c(NC(=O)c2cnn(-c3ccccc3Cl)c2NC(=O)c2ccco2)c1 | -0.9%
2 | COc1ccc2c(CC(=O)Nc3nnc(C4CC4)s3)coc2c1 | 12.6%
3 | CCOC(=O)c1[nH]c2ccc(OC)cc2c1NC(=O)N1CCOCC1 | 2.7%
4 | CSc1ccc(S(=O)(=O)NC2CCCCC2)cc1 | 88.8% (active)
5 | Cc1[nH]c(=O)c(C(=O)/C=C/c2ccccc2)c2c1CCCC2 | 80.5% (active)
6 | OCCNCCCCOc1ccccc1F | -2.2%
7 | Cc1nc(N2CCOCC2)nc2c1CCCC2 | 28.5%
8 | COc1ccc(NC(=O)Nc2ccc3nsnc3c2)cc1 | 20.3%
9 | CCOc1cc(/C=N/n2cnnc2)c(Br)cc1O | 5.4%
10 | CCN(CC)C(=O)CSC1c2ccccc2C(=O)N1c1ccccc1 (stereo not drawn) | 49.3%
11 | CCCn1c(C(Cc2ccccc2)NC(=O)COC)nc2ccccc21 (stereo not drawn) | 90.2% (active)
12 | CC(C)(C)n1c(=O)[nH]c2c(c1=O)CCC2 | -16.7%
13 | COc1ccc2c(c1)OC(O)(C(F)(F)C(F)F)CC2=O (stereo not drawn) | 47.3%
14 | CCCCN=C(N)/C(C(=O)OCC)=C(\O)c1ccc(OC)cc1 | 54.8% (active)
15 | CC1(C)CC(=O)c2cc(OCC(=O)NCC3CCCO3)ccc2O1 (stereo not drawn) | 16.2%
16 | CCn1c(O)c2ccc(C(=O)N=NC(=O)c3cccnc3)cc2c1O | -5.7%
17 | C=CCOC(=O)C1=C(C)OC(N)=C(C#N)C1c1ccc(F)cc1 (stereo not drawn) | 75.2% (active)
18 | COC(=O)c1[nH]c2ccccc2c1NS(=O)(=O)c1ccc(OC)cc1OC | 89.7% (active)
19 | CC(=O)Nc1ccc(S(=O)(=O)N2CCN(C3CCCCCCC3)CC2)cc1 | 25.7%
20 | COc1cc2c(cc1OC)C(c1ccc(C)o1)CC(=O)N2 (stereo not drawn) | -11%
21 | CCn1c(C)nc2c1C(=O)c1ccccc1C2=O | -8.5%
22 | COc1ccc(NS(=O)(=O)c2ccc(NC(C)=O)cc2)cc1OC | 43.3%
23 | c1ccc(CSc2nnc(-c3ccco3)c(-c3ccco3)n2)cc1 | 44.4%
24 | COC(=O)CCSc1nccn1Cc1ccccc1 | 76.8% (active)
25 | Cc1cccc(C(=O)Nc2nnc(Cc3c[nH]c4ccccc34)s2)c1 | 8.7%

Row | Compound | inhibition
26 | COc1ccccc1C(=O)N1CCN=C1SCc1cccnc1 | 88.2% (active)
27 | CCc1c(C)[nH]c(=S)c(C#N)c1C | -1.3%
28 | CCOc1cccc(=O)c2c(C)n(CC3CCCO3)c(C)c12 (stereo not drawn) | 92.1% (active)
29 | Cc1ccc(-c2nn(C(C)(C)C)c3ncnc(N)c23)cc1 | 38.5%
30 | Cc1ccnc(-n2sc3ccccc3c2=O)n1 | 9.8%
31 | CCCCn1c(SCC(=O)NCC2CCCO2)nc2ccc(N3CCOCC3)cc2c1=O (stereo not drawn) | 34.3%
32 | O=C(Nc1ccccc1)c1ccc2c(c1)OCO2 | 81.4% (active)
33 | COc1ncnc2sc3c(c12)CCCC3 | 36.6%
34 | CC(=O)Nc1ccc(S(=O)(=O)Nc2ccc(N3CCOCC3)c(F)c2)cc1 | 93.5% (active)
35 | Fc1ccc(OCc2nn3c(Cn4nnc5ccccc54)nnc3s2)cc1 | 26.6%
36 | Cc1cccc(OCc2nnc(SCc3nc4cc(C(F)(F)F)ccc4c(=O)[nH]3)o2)c1 | 54% (active)
37 | CCOc1cccc(/C(O)=C2/C(=O)C(=O)N(CCOC)C2c2ccncc2)c1 (stereo not drawn) | -18.2%
38 | CCN1CCN(Cc2c(O)ccc3c(=O)c(-c4ccc(OC)c(OC)c4)c(C(F)(F)F)oc23)CC1 | 12%
39 | CN(C(=O)COc1nnc(-c2cccs2)c(-c2cccs2)n1)c1ccccc1 | 75.5% (active)
40 | N#Cc1ccc(OCCN2C(=O)NC3(CCSC3)C2=O)cc1 (stereo not drawn) | -8.7%
41 | CC(=O)c1cccc(NC(=O)C2CCCN2S(=O)(=O)c2cccc3nsnc23)c1 (stereo not drawn) | 22.5%
42 | CC(Oc1ccc(Cl)cc1)c1ccnn1S(C)(=O)=O (stereo not drawn) | 69.5% (active)
43 | COc1ccc(Cc2nnc(SC)[nH]c2=O)cc1 | -4.5%
44 | COC(=O)C1(S(=O)(=O)C2(C(=O)OC)CCCC2)CCCC1 | 65.4% (active)
45 | Cn1c(=O)[nH]c(=O)c2c1nc(N1CCN(CCO)CC1)n2CCSc1nc2ccccc2s1 | -15.3%
46 | Cc1ccc(S(=O)(=O)N2CCC(C(=O)N[C@@H](C)C(=O)NCCc3ccccc3)CC2)cc1 | 10.5%
47 | CCCNC(=O)C1CC(=O)N(c2ccc(OCC(=O)Nc3cccc(C)c3C)cc2)C1 (stereo not drawn) | -17.2%
48 | CCCOC(=O)CC1C(=O)NCCN1Cc1ccc(F)cc1 (stereo not drawn) | 19.1%
49 | O=C(Nc1nccs1)C1CCN(S(=O)(=O)c2ccc(Cl)c(C(F)(F)F)c2)CC1 | 36.3%
50 | Clc1ccc(Nc2nc(-c3cccs3)cs2)nc1 | 0.8%

Row | Compound | inhibition
51 | Cn1c(SCC(=O)NC2CCCCC2)nnc1-c1cc2ccccc2o1 | 44.2%
52 | O=C(C(NS(=O)(=O)c1cccc2nsnc12)c1ccccc1)N1CCN(c2ccccn2)CC1 (stereo not drawn) | 35.6%
53 | CCCNc1ncnc2sc(C)c(C)c12 | 29.6%
54 | O=C(/C(=N\O)n1cncn1)c1ccc(Br)cc1Br | 33.6%
55 | O=C(O)c1ccc(COCC(F)(F)F)cc1 | -5.4%
56 | CC1CCCN(c2ccc(C(=O)NCCc3ccccc3)cn2)C1 (stereo not drawn) | 60.7% (active)
57 | OCCN1CCOCCOCCN(CCO)CCN(CCO)CC1 | 16.6%
58 | CCCc1nnc(NC(=O)c2cccs2)s1 | 7.8%
59 | N#Cc1ccc(-c2ccc(Cl)cc2)nc1Oc1ccc(F)cc1 | 41.8%
60 | COC(=O)c1nc(NC(=O)c2ccc(Cl)cc2)n[nH]1 | -2.9%
61 | CCOC(=O)c1sc(/N=C/Nc2nc(C)c(C(=O)OCC)s2)nc1C | 7.2%
62 | C=CCNc1nnc(SCC(=O)N2CCCCC2)c2ccccc12 | 50.6% (active)
63 | CCOc1ccccc1-n1c(SCC(=O)N2CCCC2)nnc1-c1ccoc1C | 2%
64 | CC(=O)OCc1cc(=O)n(C)c(=O)n1C | 1.9%
65 | CNC(=O)c1c(NC(NC(=O)c2ccco2)C(=O)c2ccc(Cl)cc2)sc2c1CCCC2 (stereo not drawn) | 21.4%
66 | COC(=O)CCSc1cc([N+](=O)[O-])cc2c1c(C1OCCS1)nn2-c1ccccc1 (stereo not drawn) | 8.6%
67 | CCCN1Cc2cccc(C(=O)Nc3ccc(S(=O)(=O)N4CCCCCC4)cc3)c2C1=O | 18.8%
68 | COC(=O)c1sc(=S)n(-c2ccccc2)c1N | 17.4%
69 | CCCC(CCC(=O)OC)(C(=O)OCC)c1csc(N)n1 (stereo not drawn) | 73.6% (active)
70 | CCOC(=O)c1ccc(N2C(=O)CC(Sc3nc(O)c(CC)c(=O)[nH]3)C2=O)cc1 (stereo not drawn) | -1%
71 | CCCCCCC(=O)Nc1nc(C)c(-c2csc(Nc3cccc(OC)c3)n2)s1 | -4.8%
72 | Cc1ccc(N(CC(O)CN2CCCC2)S(=O)(=O)c2ccccc2)cc1 (stereo not drawn) | 16.8%
73 | CCN1C(=O)/C(=C\N2CCN(c3cccc(Cl)c3)CC2)SC1=S | 13%
74 | O=C1c2ccccc2-c2ncnc3c(N4CCOCC4)cc(N4CCOCC4)c1c23 | 29.6%
75 | CCOC(=O)N1CCN(S(=O)(=O)c2cc3c(cc2C)NC(=O)CO3)CC1 | 12.1%

Row | Compound | inhibition
76 | O=C(NCCc1ccc2c(c1)OCCO2)c1cc2ccccc2o1 | 41.2%
77 | Cc1ccc(-n2nc3ccc(NC(=O)/C=C/c4ccco4)cc3n2)cc1C | -6.9%
78 | Cc1ccc(NC(=O)C2CC(c3ccc(F)cc3)=NO2)cc1 (stereo not drawn) | 28.2%
79 | COc1ccccc1OCCC(=O)OCC(=O)NC(=O)NC(C)(C)C | 14.2%
80 | Cc1ccc(S(=O)(=O)C(C#N)c2nc3ccccc3nc2N2CCCC2)cc1C (stereo not drawn) | 96.8% (active)
81 | O=C(Nc1ccccc1)N(Cc1cccnc1)Cc1ccco1 | 76.4% (active)
82 | CS(=O)(=O)N(CC(=O)N1CCN(Cc2ccccc2)CC1)c1ccc2c(c1)OCCO2 | 17.4%
83 | Cn1c(N)c(C(=O)COC(=O)C23CC4CC(CC(C4)C2)C3)c(=O)n(C)c1=O | 13.1%
84 | Cc1ccc(C2CC2C(=O)NN)cc1 (stereo not drawn) | 47.6%
85 | Cc1ccc(S(=O)(=O)/N=C(\CN2CCOCC2)N2CCOCC2)cc1 | -1.3%
86 | N#C/C(=C/c1ccc(Cl)cc1)NC(=O)c1ccccc1 | 3.3%
87 | COc1cc2[nH]c(=O)n(CCC(=O)NC3CCN(Cc4ccccc4)CC3)c(=O)c2cc1OC | -19%
88 | Nc1c(-c2ccc(F)cc2)cnc2ncnn12 | -14%
89 | COCc1cc(C)nc(Nc2cc(C)ccc2C)c1C#N | 19.8%
90 | Cc1ccc(O)c(NC(=O)COc2cc(C)ccc2C)c1 | -2.7%
91 | COc1ccccc1NC(=O)C1=C(C)Nc2nnnn2C1c1cccc(Br)c1 (stereo not drawn) | 37.1%
92 | CC(=O)NS(=O)(=O)c1ccc(NC(=S)NC(=O)C(C)(C)C)cc1 | -2.4%
93 | Cc1ccc(Cn2nnc3c(=O)n(CC(=O)N4CCCCC4)cnc32)cc1 | 34%
94 | c1ccc(-c2ccnc3nc(-n4cccc4)nn23)cc1 | 1.1%
95 | O=C(Cn1nnc(-c2ccccc2)n1)NCc1ccc2c(c1)OCO2 | 25.4%
96 | CCOC(=O)Cc1csc(NC(NC(=O)OCC)(C(F)(F)F)C(F)(F)F)n1 | 13.5%
97 | NC(=O)C1(N2CCCCC2)CCN(C2CC(=O)N(Cc3ccc(N4CCCC4=O)cc3)C2=O)CC1 (stereo not drawn) | 22.1%
98 | COc1cccc(OC)c1C(=O)Nc1ccc(N2CCCCC2)cc1 | -3.6%
